Results: PubChem BioAssay AID504357 (The Scripps Research Institute Molecular Screening Center, 2011)
About 700 (0.21%) of roughly 340,000 compounds were called active. The entries come from a sample that favours actives as a whole. Values without a mark were called inactive. Rule as the data show it: active = inhibition above about 22% (passing the limit was not always enough); inactive = the rest.

Molecular target: Mu-type opioid receptor (Homo sapiens) + Delta-type opioid receptor (Homo sapiens) (UniProt P35372+P41143)
Assay: inverse agonists of MOR-DOR heterodimerization, primary screen, cell-based, luminescence (AID 504357);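 also: 0% = cells with DMSO and 100% = wells without cells with DMSO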
Conditions: cell-based MOR-DOR heterodimer luminescence, inverse agonism; at 9.3 µM; stronger effect = higher value

Sequence of Mu-type opioid receptor (Homo sapiens) + Delta-type opioid receptor (Homo sapiens) (P35372 whole entry, looked up): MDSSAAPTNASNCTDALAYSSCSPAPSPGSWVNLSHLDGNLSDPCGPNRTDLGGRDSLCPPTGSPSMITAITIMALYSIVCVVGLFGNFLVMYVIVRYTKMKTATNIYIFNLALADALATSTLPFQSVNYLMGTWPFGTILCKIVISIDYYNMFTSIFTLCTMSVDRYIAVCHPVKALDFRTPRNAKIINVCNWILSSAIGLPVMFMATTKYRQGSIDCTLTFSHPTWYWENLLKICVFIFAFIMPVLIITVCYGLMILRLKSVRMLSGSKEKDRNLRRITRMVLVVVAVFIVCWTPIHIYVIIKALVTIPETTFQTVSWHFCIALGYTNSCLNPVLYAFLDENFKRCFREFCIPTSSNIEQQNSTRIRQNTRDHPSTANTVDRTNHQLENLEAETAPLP
Sequence of Mu-type opioid receptor (Homo sapiens) + Delta-type opioid receptor (Homo sapiens) (P41143 whole entry, looked up): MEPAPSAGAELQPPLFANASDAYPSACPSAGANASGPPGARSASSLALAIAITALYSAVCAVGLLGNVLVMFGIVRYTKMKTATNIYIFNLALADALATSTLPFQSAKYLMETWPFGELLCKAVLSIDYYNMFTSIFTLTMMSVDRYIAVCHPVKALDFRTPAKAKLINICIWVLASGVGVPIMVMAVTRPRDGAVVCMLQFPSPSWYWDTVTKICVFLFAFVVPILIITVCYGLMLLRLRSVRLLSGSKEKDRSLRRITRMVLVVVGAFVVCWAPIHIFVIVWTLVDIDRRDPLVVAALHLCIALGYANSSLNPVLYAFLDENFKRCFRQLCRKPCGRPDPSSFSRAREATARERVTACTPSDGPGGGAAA

| SMILES | inhibition |
| --- | --- |
| CC1CCCC(N2CCN(C(=O)c3ccc(F)cc3)CC2)C1 (stereo not given) | 1.43% |
| Cc1ccc(CN(CC(=O)NCC2CCCO2)S(=O)(=O)c2ccc(C)cc2)cc1 (stereo not given) | 10.1% |
| Cc1ccc(S(=O)(=O)N2CCOCC2)cc1C(=O)NC(=S)N(Cc1ccccc1)C(C)C | 20% |
| CCSC1=NCCN1S(=O)(=O)c1ccc(F)cc1 | 2.33% |
| CCCNC(=O)N1CCN(C(=O)NCCC)CC1 | -0.22% |
| CCN(CC(=O)NCc1ccco1)S(=O)(=O)c1ccc(F)cc1 | -7.35% |
| CCCCCC(=O)NC(=S)NNC(=O)c1ccc([N+](=O)[O-])cc1 | -3.86% |
| CCOc1cc(NS(=O)(=O)c2ccc(OC)cc2)c(OCC)cc1NC(C)=O | -4.39% |
| O=C1c2ccccc2C(=O)N1c1ccccc1S(=O)C(F)(F)F (stereo not given) | 1.53% |
| CCOC(=O)N1CCN(C(=O)c2ccccc2N(Cc2ccccc2)S(=O)(=O)c2ccc(OC)cc2)CC1 | -2.13% |
| CCOc1ccc(NC(=O)c2cccc3c2C(=O)N(CC2CCCO2)C3)cc1 (stereo not given) | 23.6% (active) |
| COc1cccc(-c2ccc(C#N)c(SCC(=O)NCCc3ccc(Cl)cc3)n2)c1 | -45.6% |
| O=C(CCN1CCN(C/C=C/c2ccccc2)CC1)Nc1ccccc1Cl | 1.43% |
| CC(C)OC(=O)CN1CCN(c2ccc(Cl)cc2)CC1 | -2.26% |
| Cc1cccc(-n2c(SCC(N)=O)nc3c(c2=O)C2(CCCCC2)Cc2ccccc2-3)c1 | -5.65% |
| NNc1cccc(C=Cc2ccccc2)cc1=O | -23.2% |
| O=C(NC1CCCCCCC1)c1cccs1 | -15.7% |
| Cc1cc(OC(=O)c2ccccc2)c([N+](=O)[O-])c(=O)[nH]1 | -3.39% |
| CCCS(=O)(=O)C(=C1Nc2ccccc2N1)S(=O)(=O)CCC | 3.81% |
| Cc1ccccc1C(CC(=O)c1cccs1)C(C#N)C#N (stereo not given) | 8.61% |
| FC(F)(F)C1CCCN(c2nsc3ccccc23)C1 (stereo not given) | 11.2% |
| O=S(=O)(NCc1ccccc1)c1ccc(S(=O)(=O)N2CCCC2)cc1 | 7.6% |
| CNS(=O)(=O)c1ccc(N2CCCC2=O)c([N+](=O)[O-])c1 | -2.31% |
| CCc1c(C)sc(NC(=O)OC)c1C(=O)N1CCOCC1 | 5.54% |

| SMILES | inhibition |
| --- | --- |
| CC(C)(C)c1nnc(NC(=O)C2c3ccccc3Oc3ccccc32)s1 | -37% |
| Cc1nc2nc(SCC(=O)Nc3cccc(F)c3)[nH]c2cc1Br | -28.8% |
| O=C(NNC(=O)c1ccc(Cl)cc1Cl)c1cccs1 | 2.42% |
| C=CCN1C(=O)C(O)(CC(=O)c2ccc(Cl)cc2)c2ccccc21 (stereo not given) | 12% |
| CC(OC(=O)CN1C(=O)c2ccccc2C1=O)C(=O)c1ccccc1 (stereo not given) | 9.57% |
| O=C(C1CC(=O)N(c2ccc(F)cc2)C1)N1CCN(c2ccccc2)CC1 (stereo not given) | 14% |
| Oc1ccc(N=Nc2nccs2)c(O)c1 | 37.2% (active) |
| Cc1ccc2nc(SCc3nnc(-c4ccccc4[N+](=O)[O-])o3)c(C#N)cc2c1 | 13% |
| COC(=O)c1cccc(C(=O)N2CCCC(Nc3ccc4c(c3)OCCO4)C2)c1 (stereo not given) | -2.83% |
| COCC(C)OC(=O)c1c(N)n(CCCN2CCOCC2)c2nc3ccccc3nc12 (stereo not given) | 10.3% |
| CN(C)/C=C1/Nc2ccccc2C1=O | 34.7% (active) |
| Cn1nc([N+](=O)[O-])nc1Sc1ccc(C(C)(C)C)cc1 | -22.7% |
| COc1ccccc1N1CCN(CC(=O)Nc2ccnn2C2CCCC2)CC1 | 0.88% |
| Oc1[nH]c2ccccc2c1N=Nc1c(F)c(F)c(F)c(F)c1F | 13.1% |
| Cc1cccc(NC(=O)Cc2ccc(Br)cc2)n1 | 2.04% |
| Cc1ccccc1NC(=O)CSC1=NCCN1 | 6.55% |
| CCc1cccc(C)c1NS(=O)(=O)c1cc(Br)cnc1N | -50.1% |
| CCCCCCCCCCCCN1[C@@H](CC(C)=O)c2cc(F)cc(F)c2S1(=O)=O | 8.79% |
| Cc1nc2cc(NC(=O)CSc3nc4c(C)cccc4cc3C#N)ccc2s1 | 12.7% |
| CSCCC(NC(=O)COc1ccccc1)C(=O)OCCOc1ccc(Br)cc1 (stereo not given) | -28.3% |
| Cc1ccc(NC(=S)Nc2ccc(F)cc2)cc1 | 9.82% |
| Cc1cccc(N(C)C(=O)c2cc(S(=O)(=O)N3CCCCC3)c[nH]2)c1 | -2.65% |
| N#CC1=C(N)C(C#N)(C#N)[C@H](c2ccsc2)[C@H]2COCC=C12 | 25.7% (active) |
| Cc1ccc(S(=O)(=O)Oc2ccc(/C=N/NC(=O)c3c(Cl)cnn3C)cc2)cc1 | 6.6% |

| SMILES | inhibition |
| --- | --- |
| Cc1ccccc1OCC(=O)NNC(=O)c1ccc(-n2cncn2)c([N+](=O)[O-])c1 | 8.19% |
| Cc1ccc(-n2nc(-c3ccco3)cc2C(=O)NCc2cccnc2)cc1 | 10.7% |
| O=C1C(Cl)=C(N2CCOCC2)C(=O)N1c1ccccc1 | 7.3% |
| Cc1cc(=O)oc2c1c(C)nn2-c1ccc(Cl)cc1 | 11% |
| Cc1cc(C)c(S(=O)(=O)N2CCC(C(=O)OCc3c(C)noc3C)CC2)c(C)c1 | 6.69% |
| COc1cccc(CNC(=O)C2CCCN(S(=O)(=O)N3CC(C)CC(C)C3)C2)c1 (stereo not given) | 16% |
| Cc1cccc(C)c1Nc1c(-c2ccccc2O)nc2ncccn12 | 5.45% |
| CC(C)NC(=O)CSc1nnc(COc2ccccc2Cl)o1 | 16.3% |
| Cc1ccc2c(c1)C(O)(CC(=O)c1cccnc1)C(=O)N2 (stereo not given) | 37.3% (active) |
| CCCOC(=O)Cc1c(O)c2ccccc2[nH]c1=O | 15.1% |
| CCN1CC=C2C(C#N)=C(N)C(C#N)(C#N)[C@H](c3ccoc3)[C@H]2C1 | -33.3% |
| OCC[C@H]1C[C@H](O)[C@@H](O)[C@]2(CCCCO2)O1 | 1.27% |
| CC1CN(S(=O)(=O)c2ccc(C(=O)NN3CCN(C)CC3)cc2)CC(C)O1 (stereo not given) | -5.71% |
| CCOC(=O)CN1C(=O)C(=O)c2cc(C)ccc21 | 40.6% (active) |
| CC1CCN(C(=O)c2ccc3c(=O)n4c(nc3c2)CCCCC4)CC1 | -4.92% |
| O=C(CCc1nc2sc3c(c2c(=O)[nH]1)CCCC3)NCC(=O)Nc1ccccc1Br | 17% |
| C=CCN1C(=O)C(O)(CC(=O)c2ccccn2)c2ccccc21 (stereo not given) | 15.1% |
| O=C(CN1CCCSc2ccccc21)N1CCN(S(=O)(=O)c2cccc(F)c2)CC1 | 9.06% |
| O=C(Nc1cccc(Br)c1)C1CC(=O)N(C2CCCC2)C1 (stereo not given) | -5.3% |
| Cc1ccc(S(=O)(=O)NC[C@H]2O[C@@H](n3cnc4c(N)ncnc43)[C@H](O)[C@@H]2O)s1 | 16.3% |
| COc1ccccc1CN1CCCC(N2CCN(c3ccc(F)cc3)CC2)C1 (stereo not given) | 8.79% |
| Cc1ccc(C(=O)CNc2ccc(F)cc2)cc1 | 42.7% (active) |
| Cc1cc(C)cc(N)c1 | 14.8% |
| CCOC(=O)c1cccc(NC(=O)C2CCN(c3ncnc4c3nc3n4CCCCC3)CC2)c1 | -0.14% |

| SMILES | inhibition |
| --- | --- |
| O=C(COC(=O)Cn1cnc2ccccc2c1=O)NCC12CC3CC(CC(C3)C1)C2 | 0.67% |
| O=C(CCc1[nH]c2ccccc2c1Sc1ccccc1)N(CCO)CCO | 8.56% |
| COc1ccc(-n2c(O)c(C=NCC(c3ccco3)N3CCCC3)c3ccccc3c2=O)cc1OC (stereo not given) | 12.1% |
| CCc1noc(C)c1C(=O)N1CCN(S(=O)(=O)c2cccc(C(F)(F)F)c2)CC1 | 9.18% |
| Nc1ccc2c(c1)C(O)c1ccc(Cl)cc1-2 (stereo not given) | -2.52% |
| COC(CNC(=O)c1ccc2c(c1)ncn2-c1cc(C)cc(C)c1)OC | 13% |
| CCNc1nc(NC(C)C)nc(OCCOC(=O)c2ccccc2)n1 | 0.3% |
| COC(=O)Cc1c(-c2[nH]c3ccccc3c2CC(=O)OC)[nH]c2ccccc12 | 42.2% (active) |
| CN(C)c1cc(N)c2ccccc2n1 (tested in a mixture with another compound) | 9.35% |
| CN(CC(=O)O)C(=O)c1ccccc1 | 10.9% |
| Cc1ccc(Oc2cc(NC(=O)CCCn3nc(C)c([N+](=O)[O-])c3C)cc([N+](=O)[O-])c2)cc1 | -12.5% |
| Cc1ccc(NC2(C#N)C(=O)Nc3ccccc32)cc1 (stereo not given) | 63.2% (active) |
| Cc1ccccc1NC(=O)c1cc(S(=O)(=O)N2CCOCC2)cs1 | 4.89% |
| CCOc1ccc(S(=O)(=O)N2CCCC(C(=O)N3CCC(C(N)=O)CC3)C2)cc1Cl (stereo not given) | 5.16% |
| CN(CC(=O)Nc1cccc2c1CCCC2)S(=O)(=O)c1ccc(Cl)cc1 | -0.65% |
| Cc1cccc(C)c1NC(=O)CN(C)C(=O)CCC(=O)c1ccccc1 | 3.3% |
| CC(CC(=O)N1CCN(c2ccccc2)CC1)S(=O)(=O)c1ccc2c(c1)NC(=O)CS2 (stereo not given) | 4.28% |
| Cc1ccc2c(c1)C(O)(CC(=O)c1cccc(-n3cccc3)c1)C(=O)N2 (stereo not given) | 17.9% |
| COc1ccc(-c2ccc(CNCCCN3CCOCC3)o2)cc1Cl | -3.74% |
| O=C(NCCSc1ncc(-c2ccccc2)[nH]1)c1ccco1 | 13.1% |
| CCCCC(=O)NNC(=S)NC(=O)C(c1ccccc1)c1ccccc1 | 27.8% (active) |
| O=C(CNC(=O)c1ccccc1Br)NCCSc1ccc(Br)cc1 | 3.63% |
| Cc1nccn1CCC1CCCCN1C(=O)CCc1nnc(-c2ccsc2)o1 (stereo not given) | 11.7% |
